Screening data as filed in PubChem BioAssay.
aSyn UTR act: Activators via SNCA 5'UTR binding, MLPCN | alpha-synuclein 5'UTR reporter, activators screen | activity score, % (tested at 7.5 µM), hits read low | hit rate 7.1% among 300,000 | AID 1814; in the data active = activity score below about -60%
Active calls of the source: *. Only a sample is shown.

SMILES	aSyn UTR act
CCCN1C=CC(=C2C(=O)c3ccccc3C2=O)C=C1	132
Cc1ccc(Nc2nc(CSc3nnnn3C)cs2)cc1	-103*
Nc1ccc(C(=O)OCCc2ccccc2)cc1	-142*
CCc1ccccc1NC(=O)c1cc(-c2ccc(OC)cc2)on1	-77*
Oc1cccc2ccc(/C=C/c3cccs3)nc12	-172*
Cc1cc(C(=O)NC2Cc3ccccc3C2)c(C)o1	-137*
Cc1cc(SCC(=O)c2ccccc2)nc(C)n1	-115*
CN(C)/C=C/C(=O)/C=C/c1ccc(Cl)cc1Cl	-150*
O=C(Nc1nccs1)OCc1ccccc1	-80*
CCOC(=O)c1c(N/N=C/c2cccnc2)n[nH]c1C	-157*
O=C(Nc1nsc(-c2ccccc2)n1)c1ccc(F)cc1	-166*
CCc1ccc(NC(=O)CSc2nnnn2C)cc1	-132*
Cc1cccc(Nc2nc(-c3ccc4c(c3)OCCO4)cs2)c1	-203*
CCCc1ccc(C(=O)/C=C/N(C)C)cc1	-126*
CCc1ccc(NC(=O)Nc2cccc(OC)c2)cc1	-199*
O=C(Nc1ccc2c(c1)CCC2)c1cccs1	-145*
CC(=O)c1c(C)[nH]c(C(=O)N2CCN(c3cc(Cl)ccc3C)CC2)c1C	57
N#Cc1ccc(-c2cn3c(n2)SCC3)cc1	-144*
Cc1ccccc1OCC(=O)NC1CCCCCCC1	-65*
Cc1occc1C(=O)N/N=C/c1ccccc1[N+](=O)[O-]	-121*
COc1ccc(N=CC2=C(O)c3ccccc3C2=O)c(OC)c1	63
CCOC(=O)C1(Cc2cccc(Cl)c2)CCCN(C(=O)CN2C(=O)CSC2=O)C1 (stereo unspecified)	-75*
COc1ccc2sc(NCc3ccccc3)nc2c1	-112*
C=CCN=C(NC#N)SCC(=O)c1cccc(OC)c1	-104*
Cc1cc(NC(=O)/C=C/c2ccc(Cl)cc2)no1	-78*
SMILES	aSyn UTR act
CCCCOc1ccc(NC(=O)c2cnc(C)cn2)cc1	-113*
CC(C)(C)n1nc(-c2ccc(Cl)cc2)c2c(N)ncnc21	105
CCN(Cc1ccccc1)c1ccc(/C=C(\C#N)c2ccccn2)cc1	-137*
CCOc1ccc(-c2nnc(N(CC)C(=O)C3CCC3)s2)cc1	-102*
COc1ccc(OC)c(N/C=C/C(=O)c2ccccc2)c1	83
CCOC(=O)/C(C#N)=C/c1cc2ccccc2nc1Cl	-80*
Cc1cccc(N=Nc2c(C)nn(-c3ccccc3)c2N)c1C	-124*
COc1cccc(-c2nnc(-c3ccc(C(F)(F)F)cc3)o2)c1	-145*
CCOC(=O)c1ccc(Nc2nnc(C)c3ccccc23)cc1	-104*
NC(=O)c1ccc(CSc2nc3ccccc3s2)cc1	-101*
Cc1ccc(-c2nc3ncccn3c2Nc2ccc3c(c2)OCCO3)cc1	-64*
Nc1ccc(-c2nc3ncccc3o2)c(O)c1	-176*
N/C(=N\OC(=O)/C=C/c1ccccc1)c1ccccc1	-243*
Cc1ccc(C2/C(=C(/O)c3cnn(-c4ccccc4)c3C)C(=O)C(=O)N2CCN2CCOCC2)o1 (stereo unspecified)	-121*
CCCOc1ccc(-c2nc(OC)c3ccccc3n2)cc1	-85*
c1ccc(OCc2cc(-c3ccccc3)no2)cc1	-169*
N/C(=N\c1nc2ccccc2o1)NC(=O)c1ccccc1Br	-184*
Cc1ccc(C2NC(=O)c3c(sc(C)c3C)N2)c(O)c1 (stereo unspecified)	-234*
CCOc1ccc2nc(N3CCCC(C(=O)NCCCN4CCCCC4)C3)sc2c1 (stereo unspecified)	-86*
CCOC(=O)C1=C(N)n2c(s/c(=C/c3ccco3)c2=O)=C(C(=O)OC)C1c1ccco1 (stereo unspecified)	-66*
Cc1ccc(NC(=O)/C=C/c2ccc([N+](=O)[O-])s2)c(C)c1	-93*
COc1ccc2nc(-c3ccccc3)cc(OC)c2c1	-107*
Cc1cc(C(=O)N/N=C/c2cccc([N+](=O)[O-])c2)c(C)n1-c1ccccc1	-142*
Cc1sc2c(c1C)CN(C(C)(C)C)CN2C(=O)c1ccccc1	-64*
COc1ccc(C(=O)Nn2c(SCC(=O)NCc3ccccc3)nc3ccccc3c2=O)cc1	77
SMILES	aSyn UTR act
Cc1ccc(SCC(=O)Nc2nccs2)cc1	-107*
CCCCCN=C(N)N/N=C/c1c[nH]c2ccc(OC)cc12	108
COCC(=O)Nc1nc(-c2ccc(-c3ccccc3)cc2)cs1	-220*
CCOc1ccc(C(=O)Nc2cc(C)ccn2)cc1	65
COc1cc(/C=N/NC(=O)c2cccnc2)ccc1OCC(=O)Nc1ccccc1Cl	-73*
S=C(NCC1CCCO1)Nc1ccc(Cl)c(Cl)c1 (stereo unspecified)	-86*
COc1ccc(-c2nc3cc(NC(=S)NC(=O)Cc4ccccc4)ccc3o2)cc1	-143*
C/C(=N\NC(=O)c1cc(-c2ccc(C)s2)[nH]n1)c1ccco1	-168*
O=C(Nc1nc2c(F)cc(F)cc2s1)c1ccccn1	73
CSc1nc(-c2ccc(N(C)C)cc2)c(C#N)c(=O)n1C	-72*
CN(CC(=O)Nc1ccc2c(c1)OCO2)S(=O)(=O)c1cccs1	-76*
Cc1ccc(Cl)c(OCC(=O)Nc2sc(C)c(C)c2C#N)c1	-68*
CCNC(=S)N/N=C/c1cc(C)n(-c2ccc(Cl)cc2)c1C	-125*
CC1Sc2ccc(C(=O)Nc3ccccc3OC(F)F)cc2NC1=O (stereo unspecified)	-81*
COC(=O)/C(C#N)=C/c1c[nH]c2ccccc12	-96*
Cc1ccc(-c2ccc(C3C(C#N)=C(N)Oc4n[nH]c(C)c43)o2)cc1 (stereo unspecified)	-107*
CC1(C)C(=O)Nc2ccccc2N1C(=O)Cn1ncc(Cl)c(Cl)c1=O	-167*
CCOc1ccc(NC(=O)CCc2c(C)nn(-c3ccc(N4CCCCC4)nn3)c2C)cc1	-81*
CN(C#N)c1nc(Cl)nc(Nc2cccc(Cl)c2)n1	-66*
Fc1ccc(-c2ncc3ccccn23)cc1	-101*
Cc1cccc(Nc2cc(C)c3c(O)cccc3n2)c1C	-101*
COc1ccc(Sc2nnc(Cc3ccccc3)c3ccccc23)cc1	-73*
Cc1cc(N2CCN(C)CC2)nc2ccc(NC(=O)c3ccccc3F)cc12	-123*
O=C(/C=C/c1cccc(F)c1)Nc1nccs1	-209*
O=C(CSc1nc2ccccc2s1)Nc1ccc2c(c1)oc1ccccc12	-80*
SMILES	aSyn UTR act
FC(F)(F)c1cc(Oc2ccccc2Cl)nc(-c2ccccn2)n1	64
Clc1ccc(-c2csc(N3CCC(c4ccccc4)C3)n2)cc1 (stereo unspecified)	-226*
COc1ccc(-c2cc3nc4ccccc4n3c(N)c2C#N)cc1	-128*
N#Cc1c(N2CCOCC2)nsc1-c1ccccc1	-68*
Fc1ccccc1Nc1n[nH]c(=S)s1	-64*
COc1cc2ccccc2cc1C(=O)NC(=S)Nc1cccc(C(=O)O)c1	-91*
O=C(CSc1nc(-c2ccc(F)cc2)cs1)NCCN1C(=O)CSC1=O	-62*
C=CCOc1ccc(C(=O)Nc2ccc(OCC)cc2)cc1	-70*
CC1=NN(c2ccccc2)C(=O)/C1=C\c1cc(C)n(-c2ccccc2)c1C	-82*
CCN1CCN(c2ccc(NC(=O)c3ccccc3F)cc2Cl)CC1	-136*
CCN1CCN(C(=O)c2ccc3c(=O)n(CCc4ccccc4)c(=O)[nH]c3c2)CC1	-72*
O=C(/C=C/c1ccc2c(c1)OCO2)Nc1nc(-c2ccc(F)cc2)cs1	-62*
COc1ccc(C(=O)Nc2ccc(N3CCCCC3)cc2)cc1Br	-63*
CC1CCC(NC(=O)c2ccc3nc[nH]c3c2)CC1 (stereo unspecified)	-81*
CCCCC(=O)N/C(N)=N/c1nc2ccccc2o1	-206*
N/C(=N\OC(=O)c1ccncc1)c1cccc([N+](=O)[O-])c1	-70*
c1coc(CN2CN=C(Nc3nc4ccccc4s3)NC2)c1	-81*
